HT1080 IDH1KD tx – qHTS for induction of synthetic lethality in tumor cells producing 2HG: qHTS for the HT-1080-IDH1KD cell line | HT-1080 IDH1 knockdown viability, ATP luminescence, 48 h | Potency, µM (titrated, usually from 46.1 µM), most hits filed as cytotoxic | hit rate 2% among 360,000
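CellTiter-Glo luminescence after 48 h compound exposure at 37 degrees C of IDH1-knockdown HT-1080 cells in 5% FBS RPMI. %Activity scaled between DMSO wells and cell-free media wells, with curves fitted and assigned curve classes.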
HT1080-NT tox – qHTS for induction of synthetic lethality in tumor cells producing 2HG: qHTS for the HT-1080-NT fibrosarcoma cell line; HT-1080-NT fibrosarcoma viability, CellTiter-Glo ATP luminescence, 48 h; Potency, µM (doses to about 46.1 µM), most hits filed as cytotoxic; AID 686970, 2013; hit rate 1.6% among 360,000;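 also: NT is the 2HG producing partner of a matched IDH1 knockdown line; nearly all actives have a fitted effect of over 55% in size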
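Read-out is CellTiter-Glo luminescence after 10 minutes at room temperature, following 48 hours' compound treatment of HT-1080-NT cells (750 cells/well, RPMI, 5% FBS, 37 degrees C).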
IL-1B inflam inh – qHTS for Inhibitors of Inflammasome Signaling: IL-1-beta AlphaLISA Primary Screen; THP-1 LPS/ATP IL-1B secretion, AlphaLISA, 16 h; active compounds read low; activity change, % at 57.5 µM; hit rate 4.7% among 360,000; in the data active = activity change below about -50%; inconclusive = mostly about -30% to -49%
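THP-1 cells pretreated 1 hr with compounds (up to 57.5 uM final), then stimulated with LPS (250 ng/mL final) plus ATP (1.25 mM final); secreted IL-1B measured by AlphaLISA after 16 hr, decreased signal indicating inhibition.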
TDP1 cell CPT – qHTS for Inhibitors of human tyrosyl-DNA phosphodiesterase 1 (TDP1): qHTS in cells in presence of CPT | Potency, µM (series often up to 46.2 µM), actives largely listed as inhibitors | hit rate 12% among 420,000 | chicken DT40 Tdp1-/-;hTDP1 cells + 20 nM CPT, ATP luminescence, 48 h; also: nearly all actives have a fitted effect of over 55% in size
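Chicken DT40 Tdp1-/- cells stably complemented with human TDP1 were seeded at 400 cells/well in medium containing 20 nM camptothecin, exposed to pin-transferred compounds, and grown at 37 °C for at least 48 hr. Viability was read as ATP luminescence.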
ALOX12 inh – Primary qHTS assay for inhibitors of human arachidonate 12S-lipoxygenase (ALOX12): Round 2; Polyunsaturated fatty acid lipoxygenase ALOX12 (Homo sapiens), P18054; purified 12hLO, xylenol orange hydroperoxide absorbance; Potency, µM (top dose mostly 108 µM), most hits filed as inhibitors; hit rate 1.1% among 580,000; AID 1671190, 2021
Target sequence (P18054 whole entry, looked up): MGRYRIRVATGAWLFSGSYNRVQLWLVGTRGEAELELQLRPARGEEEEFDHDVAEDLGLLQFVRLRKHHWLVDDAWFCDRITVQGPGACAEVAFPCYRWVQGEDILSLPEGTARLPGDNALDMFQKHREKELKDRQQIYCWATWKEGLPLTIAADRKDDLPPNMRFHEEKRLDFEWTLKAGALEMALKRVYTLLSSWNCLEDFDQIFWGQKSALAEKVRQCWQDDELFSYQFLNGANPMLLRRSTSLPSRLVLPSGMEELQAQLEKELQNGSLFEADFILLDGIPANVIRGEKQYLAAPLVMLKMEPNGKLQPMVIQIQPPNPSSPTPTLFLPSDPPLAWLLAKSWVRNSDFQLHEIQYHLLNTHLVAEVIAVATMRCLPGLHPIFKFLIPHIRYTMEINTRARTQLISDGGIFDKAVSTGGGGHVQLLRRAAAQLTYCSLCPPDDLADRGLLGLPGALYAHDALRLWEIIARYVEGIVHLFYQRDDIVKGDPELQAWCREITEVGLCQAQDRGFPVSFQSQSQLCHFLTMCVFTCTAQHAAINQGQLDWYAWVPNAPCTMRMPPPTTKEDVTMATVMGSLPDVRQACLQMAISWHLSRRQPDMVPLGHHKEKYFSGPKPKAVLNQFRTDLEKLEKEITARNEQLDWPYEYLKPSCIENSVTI
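Hydroperoxide product was detected by ferrous iron/xylenol orange as the 573 to 405 nm absorbance ratio. Arachidonic acid at 40 uM (final) was turned over for 30 min at room temperature by 150 nM human 12hLO, pH 7.0 Hepes buffer, after 15 min compound preincubation.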
DT40 TDP1 no CPT – qHTS for Inhibitors of human tyrosyl-DNA phosphodiesterase 1 (TDP1): qHTS in cells in absence of CPT; DT40 Tdp1-/- hTDP1 cells, no CPT, ATP luminescence, 48 h; Potency, µM (series often up to 46.2 µM), actives largely listed as inhibitors; hit rate 15% among 420,000; also: nearly all actives have a fitted effect of over 55% in size
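Cells were dispensed at 400 per well, compounds added by pin tool, plates incubated ≥48 hr at 37 °C, then CellTiter-Glo added for 30 min at room temperature before luminescence reading. Line: DT40 Tdp1-/- complemented with hTDP1; camptothecin omitted.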
A number is an active result; 0 = inactive; ? = inconclusive; - = no result given; [ ] = remark or other dose. The sample as a whole holds a higher share of hits than the screen did. Unless noted, calls follow the shape of the dose curve; as a rule, active = well fitted curve in the direction sought with a large enough effect; inconclusive = small, poorly fitted or top-dose-only effect, or another doubt; inactive = no such curve, though single readings can be large; an effect the other way counts as inactive or inconclusive.

SMILES | HT1080 IDH1KD tx | HT1080-NT tox | IL-1B inflam inh | TDP1 cell CPT | ALOX12 inh | DT40 TDP1 no CPT
CC(C)Cn1c(SCC(=O)N2CCCCC2)nc2ccccc2c1=O | 0 | 0 | 0 | ? | 0 | 26µM
O=C(Nc1cccc(F)c1)C1CCN(C(=O)c2ncn3c2COC(c2ccc(F)cc2)C3)CC1 (stereo unspecified) | - | - | - | - | 0 | -
COc1ccc2nc(Nc3ncc4c(n3)CC(C)CC4=O)nc(C)c2c1 (stereo unspecified) | - | - | - | - | 0 | -
Cc1cc(C)c(Nc2n[nH]c(=S)s2)cc1C | 0 | 0 | 0 | 0 | 28.2µM | ?
CSc1ccc(/C=N/NC(=O)C2CC2)cc1 | - | - | - | - | 0 | -
COc1ccc(Oc2cnn(-c3ccccc3)c(=O)c2Br)cc1 | 0 | 0 | -63 | ? | 0 | ?
O=C(CN1CCCCC1)Nc1nc(-c2ccc(F)c(F)c2)cs1 | 0 | 0 | 0 | ? | 0 | ?
O=C(NC1CC1)C(Sc1ccc2ccccc2c1)c1ccc(F)cc1 (stereo unspecified) | - | - | - | - | 0 | -
Cn1cc(C(=O)c2cccc(Cl)c2)cc1/C=N\O | 0 | 0 | -64 | 0 | 0 | 0
COc1ccc(-c2c3c(nc4sc(C(=O)Nc5cc(C)on5)c(N)c24)CCC3)cc1 | ? | 0 | -88 | 0 | 0 | ?
CC(c1ccon1)N(C)Cc1cn(C)nc1-c1cccc(Cl)c1 (stereo unspecified) | 0 | 0 | 0 | ? | 0 | 16µM
COc1ccc(Cl)cc1NC(=O)CSc1nnc(C)n2c1cc1sccc12 | - | - | - | 0 | 0 | 0
CCCCCCOc1ccc(/C=C/C(=O)Nc2sc3c(c2C(=O)OC)CCC3)cc1OC | - | - | - | 7.31µM | 0 | 4.11µM
CSc1ccc(S(=O)(=O)NCC(=O)OC2CCOC2=O)cc1[N+](=O)[O-] (stereo unspecified) | 0 | 0 | -68 | 0 | 0 | 0
CC(C)=CCC[C@H](C)C[C@@H]1Cc2[nH][nH]c(=O)c2[C@H](c2ccc(F)cc2)O1 | 0 | 0 | 0 | ? | ? | 21µM
CCOc1cccc(C(=O)Nc2ccc3oc(Cc4ccc(Cl)cc4)nc3c2)c1 | ? | 0 | 0 | ? | 0 | ?
CC1(C)C(/C=C/C=C/C=C/C=C2\N(CCCCS(=O)(=O)O)c3ccc4ccccc4c3C2(C)C)=[N+](CCCCS(=O)(=O)[O-])c2ccc3ccccc3c21 | 0 | 0 | -76.7 | 0 | - | 0
CCCCc1ccc(NC(=O)N2CCN(c3cc(C)nc4ccccc34)CC2)c(C)c1 | 0 | ? | -67 | ? | - | ?
COCC1CN(C2CCC2)CC12CCN(C(=O)Cc1cccc(F)c1)CC2 (stereo unspecified) | - | - | - | - | 0 | -
CCC(=O)Nc1ccccc1C(=O)OCc1ccc(C(=O)c2ccccc2)cc1 | 0 | 0 | 0 | 21µM | 0 | ?
CCN(CC(=O)Nc1cccc(OC)c1)C(=O)Cc1nc(-c2ccccc2)oc1C | - | - | - | - | 0 | -
CC1CCN(C(=S)c2cn(Cc3ccc(F)cc3)c3ccccc23)CC1 | 0 | 0 | 0 | ? | ? | 23µM
CCCCCC(=O)N1C[C@H](n2cc(C3CC3)nn2)[C@@H](O)C[C@@H]1c1ccc(Cl)cc1 | 0 | 0 | 0 | ? | 0 | 13µM
Cc1ccc(C(=O)NC2CCN(C(=O)N3CC4CC(C3)[C@H]3CCCC(=O)N3C4)CC2)cc1 (stereo partly specified) | - | - | - | - | 0 | -
Cc1ccc2[nH]c(-c3ccccc3)c(C)c2c1 | - | - | - | - | 0 | -
SMILES | HT1080 IDH1KD tx | HT1080-NT tox | IL-1B inflam inh | TDP1 cell CPT | ALOX12 inh | DT40 TDP1 no CPT
CCc1ccc(-c2nn(Cc3ccccc3)cc2C(=O)N2CCN(CCO)CC2)cc1 | - | - | - | - | 0 | -
O=C(CN1C(=O)NC2(CCCC2)C1=O)Nc1nc2ccccc2[nH]1 | 0 | 0 | 0 | 0 | 0 | 0
CCOC(=O)C1(Cc2cccc(OC)c2)CCN(Cc2cccn2-c2nccs2)CC1 | 0 | 0 | -76.8 | ? | 0 | ?
COc1ccc(/C=C/C(=O)c2cc(C(=O)/C=C/c3ccc(OC)cc3)c(O)cc2O)cc1 | 0 | 0 | - | ? | - | 11µM
C=CC[C@@H](Cc1ccc(F)cc1)C(=O)OC[C@@H]1CCCN1C(=O)[C@H](CC=C)CC(=O)N(CCO)Cc1ccccc1 | 0 | 0 | -61 | ? | 0 | 18µM
Cn1cc(C(=O)NC2(C)CCS(=O)(=O)C2)c2ccccc21 (stereo unspecified) | - | - | - | - | 13µM | -
COc1ccc(CCNC(=O)Cc2c(C)c3ccc(O)c(C)c3oc2=O)cc1 | - | - | - | - | 0 | -
CC(C)Oc1ccc(CNC(=O)Cn2c(=O)oc3ccccc32)cc1 | 0 | 0 | 0 | ? | 0 | 16µM
CC1=C(C(=O)OC2CCCCC2)C(c2ccco2)C2=C(CC(C)(C)CC2=O)N1 (stereo unspecified) | 0 | 0 | 0 | 18.4µM | 0 | ?
O=C(CCCn1c(=S)[nH]c2ccccc2c1=O)NCCSCc1ccccc1 | 0 | 0 | 0 | 23µM | 0 | ?
COCCNC(=O)N1CCC(OC2CCN(Cc3ccccc3)CC2)CC1 | - | - | - | - | 0 | -
N#C/C(=C\c1cn(Cc2ccc(F)cc2)c2ccccc12)C(=O)NCc1ccco1 | ? | ? | 0 | 18µM | ? | ?
CCn1c(=O)cc(SCC(=O)NCc2ccc(OC)cc2OC)c2ccccc21 | - | - | - | 0 | 0 | 0
O=C1C(=O)N(c2nccs2)C(c2ccccc2F)/C1=C(\O)c1ccc2c(c1)OCCO2 (stereo unspecified) | ? | ? | 0 | ? | ? | 16µM
COc1ccc(CC(=O)N2Cc3ccccc3CC3(CCN(C)CC3)C2)cc1 | - | - | - | - | 0[6.33 µM] | -
CCCCCc1cc(=O)oc2c(C(CCN3CCCCC3)c3ccc4c(c3)OCO4)c(OC)cc(OC)c12 (stereo unspecified) | ? | ? | 0 | 23µM | 0 | ?
CCOc1cc(C(=S)N2CCC(O)CC2)ccc1OS(=O)(=O)c1ccc(Br)cc1 | 0 | ? | -82 | ? | ? | 18µM
O=C(Nc1ccc(F)cc1)N(Cc1cccc(O)c1)C1CC1 | - | - | - | - | 0 | -
C[C@@H](NCc1ccccc1)c1onc(-c2ccc(F)cc2)c1C(=O)O | - | - | - | - | 0 | -
Cc1ccc(NC(=O)CSCC(=O)Nc2cc(C(F)(F)F)ccc2N2CCOCC2)cc1 | 0 | 0 | 0 | 18µM | - | 21µM
CC(=O)c1sc(-c2ccccc2)cc1N | 0 | 0 | - | 0 | 0 | 0
CCOc1ccccc1Nc1cc(C)c2cccc(C)c2n1 | 0 | 0 | 0 | 0 | 0 | 0
O=C(CSc1nccc(=O)[nH]1)Nc1cc(C(F)(F)F)ccc1N1CCOCC1 | 0 | 0 | 0 | 0 | 0 | 0
